Most compounds without a hit are left out; they make up all but 3.2% or so of the library.
p53 reactivator: restores transcriptional activity of mutant p53 | H1299 p53-A138V BP100-luciferase reporter, luminescence, 24 h | Potency, µM (doses to about 92.2 µM), hits mostly activators | hit rate 0.063% among 320,000 | AID 504706; note: nearly all actives have a fitted effect of over 45% in size
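H1299 (p53-null), stable ts p53-A138V + BP100-Luc; 1000 cells/well, Opti-MEM/10% FBS; cpd 4 pt, 1:5; 24 h, 37 deg C, 5% CO2; detection reagent 10 min RT; luminescence.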
BRCA1 expr up: increases BRCA1 expression; MCF7-BRCA1-FFLuc reporter, luminescence, 48 h; response scale: scaled: vehicle 0%, 10 µM genistein 100%; Potency, µM (titrated, usually from 46.1 µM), most hits filed as activators; hit rate 1.1% among 380,000; note: nearly all actives have a fitted effect of over 80% in size
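Using MCF7 cells harboring a BRCA1 firefly luciferase reporter, plated 2 h before compound pinning, the screen measured luminescence after 48 h incubation. Responses were normalized to DMSO and 10 microM genistein, then fitted for concentration-effect.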
IL-2 act: activates IL-2 in a cell-based reporter assay; IL-2 activation reporter assay, cell-based qHTS; stimulated with anti-CD3/CD4/CD28 beads; in transgenic mouse T cells; activation, % (series mostly up to about 46 µM); hit rate 0.065% among 360,000; in the data active = activation above about 50%; inconclusive = mostly about 30% to 49%
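Readout is EGFP and DsRed signal by fluorescent plate cytometry after 18 h at 37 degrees C. Transgenic mouse T cells (750/well) received compound for 60 min before bead stimulation (anti-CD3, anti-CD4, anti-CD28); memory T cells served as non-tolerant control.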
Nrf2 block: Nrf2 pathway inhibition; AID 504444; Potency, µM (top dose mostly 46 µM), actives largely listed as inhibitors; A549 ARE-Fluc reporter, luciferase luminescence, 18-24 h; hit rate 2.1% among 360,000; note: nearly all actives have a fitted effect of over 60% in size
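Reporter: ARE-Fluc in A549. Exposure: 18-24 h, 37 °C, 5% CO2, 5% FBS OPTI-MEM. Readouts: fluorescent cytotoxicity (CellTiter-Fluor), then luminescent Nrf2 signal after BugLite.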
A549 tox: A549 cytotoxicity, counter-screen for Nrf2 inhibitors. A549 ARE-Fluc cells, CellTiter-Fluor viability, 18-24 h. Potency, µM (doses to about 46 µM), usual class: inhibitors. hit rate 0.16% among 390,000. AID 504648
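A549 ARE_Fluc cells in 5% FBS OPTI-MEM were exposed to compounds in concentration-response for 18-24 h at 37 deg C. Viability was read by CellTiter-Fluor fluorescence (Ex 405/Em 525) after 30 min, before the luciferase read.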
Nrf2 activator: activates Nrf2 signaling; AREc32 ARE-luciferase reporter (MCF7-derived line), luminescence, 24 h; Potency, µM (top dose mostly 46.1 µM), most hits filed as activators; hit rate 0.31% among 410,000; note: nearly all actives have a fitted effect of over 65% in size
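Steps: seed AREc32_Fluc cells (1000/well, 5% FBS OPTI-MEM); incubate overnight at 37 deg C; add 23 nL compound; incubate 24 hr; add Steady-Glo; hold 30 min RT; read luminescence.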
Hits are given with their value; - = inactive; ? = inconclusive; . = no result given; ! = not confirmed by another sample; [ ] = another dose, or the depositor's remark. Unless noted, calls come from the whole dose curve; as a rule, active = well fitted curve in the direction sought with a large enough effect; inconclusive = small, poorly fitted or top-dose-only effect, or another doubt; inactive = no such curve, though single readings can be large; an effect the other way counts as inactive or inconclusive.

SMILES	p53 reactivator	BRCA1 expr up	IL-2 act	Nrf2 block	A549 tox	Nrf2 activator
O=C(NCCCc1nc2ccccc2n1CCCOc1ccccc1)C1CCCCC1	.	-	.	-	-	.
Cc1nc2ccccc2c2oc(C(=O)NCC3COc4ccccc4O3)cc12 (configuration not stated)	-	-	-	16µM	-	-
COCCNC(=O)c1c[nH]c2ccc(S(=O)(=O)N3CCc4ccccc43)cc2c1=O	-	-	-	16µM	-	-
Cc1ccccc1CS(=O)(=O)c1cnc2ccccc2n1	-	-	-	-	-	8.9µM
CCOC(=O)c1cccc(NC(=O)N2CC(CC)Sc3ccccc32)c1 (configuration not stated)	.	.	.	-	-	-
Cc1ccccc1Cc1c(C)nc2c(C(=O)N3CCN(Cc4ccc5c(c4)OCO5)CC3)cnn2c1C	.	-	-	?	-	-
Cc1ccc(N2CCN(C(C(=O)Nc3c(C)cccc3C)c3cc4ccccc4o3)CC2)cc1 (configuration not stated)	.	.	-	.	.	.
COc1ccc(S(=O)(=O)c2c(SC)nn(CC(=O)Nc3ccc(C)c(Cl)c3)c2N)cc1	.	-	.	23.1µM	?	-
COc1cccc(NC(=O)CN(C)CC(=O)Nc2ccc3c(c2)OCO3)c1	-	-	-	-	-	-
CC(C)=NNc1cnnc2ccc([N+](=O)[O-])cc12	.	-	-	.	.	3.5µM
Cn1c(=O)c2c(nc(N3CCCCCC3)n2Cc2cccc3ccccc23)n(C)c1=O	-	-	-	?	23µM	-
CCOc1[nH]c(/N=C/c2ccccc2)c(C#N)c1C#N	.	-	.	-	-	.
O=C(CNC(=O)c1ccc2cc[nH]c2c1)OC(C(=O)Nc1cc(C(F)(F)F)ccc1Cl)c1ccccc1 (configuration not stated)	.	.	.	-	-	.
Oc1cccc(-c2nc3c4c(ncn3n2)-c2ccccc2CC42CCCC2)c1	-	-	-	23µM	?	-
O=C(CSc1nc2ccccc2nc1Cc1ccc(F)cc1)Nc1ccc2c(c1)OCO2	.	.	.	.	-	-
CCCNC(=S)N1CCN(c2nc(-c3ccc(C)cc3)cs2)CC1	.	-	-	23µM	-	-
C=C1C(=O)OC2C=C(CO)C3OC3C3OC3(C)CC(OC(=O)/C(=C/C)COC(C)=O)C12 (configuration not stated)	.	-	-	23µM	?	?
O=[N+]([O-])c1ccc(-c2cn3c(n2)SCC3)cc1	.	8.9µM	-	-	-	-
COc1ccc(/C=C/C(=O)Nc2cccc(S(=O)(=O)NC3=NCCCCC3)c2)c(OC)c1	-	-	-	?	-	-
C=C1NN(Cc2ccccc2)C(=O)N1c1ccc(OCc2ccccc2)cc1	.	-	.	.	.	.
O=C(NC1CCCCC1)c1cc(-c2ccccc2O)on1	?	2µM	-	-	-	-
CCOC(=O)c1ccc(NS(=O)(=O)c2ccc(SC)cc2)cc1	-	-	-	23µM	?	-
N=c1c2c(ncn1-c1ccccc1)Oc1ccc3ccccc3c1C2c1ccc2c(c1)OCO2 (configuration not stated)	.	.	.	21µM	15µM	.
Cc1ccc2c(c1)C(c1ccc(F)cc1)N(C(=O)C(C)C)CC(=O)N2 (configuration not stated)	.	.	.	-[9.27 µM]	-	?
O=C(CC(Sc1ccccc1)c1cccs1)c1ccco1 (configuration not stated)	-	-	-	-	-	17.8µM
SMILES	p53 reactivator	BRCA1 expr up	IL-2 act	Nrf2 block	A549 tox	Nrf2 activator
CCc1ccc(NC(=O)CSc2nc3c([nH]c4ccccc43)c(=O)n2C)cc1	.	.	.	.	-	-
O=C(O)c1ccc(COc2ccc(CO)cc2Cl)cc1	-	7.94µM	-	-	-	-
Cc1ccc(S(=O)(=O)N/N=C/c2c[nH]c3ccccc23)cc1	-	-	-	?	-	-
COc1cc(Cl)c(C)cc1NC(=O)CSc1nc2c(c(=O)[nH]1)CCC2	.	.	.	?	-	-
Cc1ccc(-n2c(=O)c3ccc(C(=O)NCc4ccco4)cc3n(CC(=O)Nc3ccccc3C(F)(F)F)c2=O)cc1	.	-	.	-	-	-
CC(C)Cn1c(=O)c2ccccc2n2c(CCC(=O)NCc3ccc(Cl)cc3)nnc12	.	.	.	-	-	-
Cc1ccc(CNc2ncnc3ccc(-c4c(C)noc4C)cc23)cc1	.	.	.	?	-	.
CCCCOC(=O)CSC1=C(C#N)C(c2ccccc2OCC)C(C#N)C(=O)N1 (configuration not stated)	-	-	-	10.3µM	?	-
CCOC(=O)C1CCN(CC(=O)Nc2cc(C)c3c(=O)oc4ccccc4c3n2)CC1	.	-	.	-	-	-
Cc1ccc(Oc2ccc(NC(=O)c3ccco3)cc2)cc1	-	11µM	-	-	-	-
CCOc1ccc(-c2c(C(=O)N/N=C/c3ccc(C)s3)nnn2-c2nonc2N)cc1	-	-	-	23.1µM	-	-
COc1ccc(Cl)cc1NC(=O)C1CCCN(S(=O)(=O)c2ccc3c(c2)CCCC(=O)N3)C1 (configuration not stated)	.	-	.	?	-	-
Cc1ccc(NC(=O)c2cc3c(=O)n(Cc4ccco4)ccc3nc2C)cc1C	.	.	.	?	-	-
O=C(O)[C@H]1CC=C[C@H]2CCN(Cc3ccc(Cl)c(Cl)c3)C(=O)[C@@H]12	-	-	-	-	-	-
COc1cccc(C2c3c(ncn(-c4ccccc4)c3=N)Oc3ccc4ccccc4c32)c1 (configuration not stated)	.	.	.	15µM!	15µM!	.
O=C1c2cccc(NCCNCCO)c2C(=O)c2cccc(NCCNCCO)c21	.	-	-	10.3µM	18.4µM	-
COc1cccc(C2=Nn3c(nnc3-c3cc(OC)ccc3OC)SC2)c1	.	.	.	-	-	.
O=C(O)c1cc(NS(=O)(=O)c2ccc3ccccc3c2)ccc1O	-	-	-	-	-	-
CC(=O)N1N=C(c2ccccc2)OC12CCCC2	-	-	-	-	-	-
Cc1ccc(-c2cc(=O)c3cc(C)ccc3[nH]2)cc1	22.4µM	-	-	-	-	-
O=C(c1cc(-c2ccco2)on1)N1CCCc2ccccc21	?	-	-	?	-	11µM
CCOc1ccc(CCNC(=O)CCCc2nnc3n(CC)c(=O)c4sccc4n23)cc1	.	.	.	-	-	-
CCOc1ccc(N2C(=O)C(CC(=O)Nc3ccccc3)N(Cc3ccccn3)C2=S)cc1 (configuration not stated)	-	-	-	23µM	?	-
Cc1ccccc1NC(=O)c1c(NC(=O)c2ccncc2)sc2c1CCC(C(C)(C)C)C2 (configuration not stated)	.	.	.	?	-	-
CCC(C(=O)Nc1ccc(C(C)=O)cc1)n1c(C)c2cnn(-c3ccccc3)c(=O)c2c1C (configuration not stated)	.	-	.	-	-	-

Source: PubChem
